# Measured values from publication PMC7862700, “An all-to-all approach to the identification of sequence-specific readers for epigenetic DNA modifications on cytosine”.
# Tests used:
# Assay in all cases: DAPPL (digital affinity profiling via proximity ligation, sequencing); 10 mM Tris-HCl pH 7.5, 50 mM NaCl, 1 mM DTT, 4% glycerol, room temperature, 30 min; GST-TFs on glutathione beads, 16-mer random dsDNA library, 0.1% formaldehyde crosslink after washing; high values mean tight binding
# Settings in all cases: protein: recombinant; tags: N-terminal GST; dsDNA, one strand shown
# FLI1 = molecular target: T1, FLI1 (Homo sapiens, UniProt Q01543 1-452)
# T1 sequence: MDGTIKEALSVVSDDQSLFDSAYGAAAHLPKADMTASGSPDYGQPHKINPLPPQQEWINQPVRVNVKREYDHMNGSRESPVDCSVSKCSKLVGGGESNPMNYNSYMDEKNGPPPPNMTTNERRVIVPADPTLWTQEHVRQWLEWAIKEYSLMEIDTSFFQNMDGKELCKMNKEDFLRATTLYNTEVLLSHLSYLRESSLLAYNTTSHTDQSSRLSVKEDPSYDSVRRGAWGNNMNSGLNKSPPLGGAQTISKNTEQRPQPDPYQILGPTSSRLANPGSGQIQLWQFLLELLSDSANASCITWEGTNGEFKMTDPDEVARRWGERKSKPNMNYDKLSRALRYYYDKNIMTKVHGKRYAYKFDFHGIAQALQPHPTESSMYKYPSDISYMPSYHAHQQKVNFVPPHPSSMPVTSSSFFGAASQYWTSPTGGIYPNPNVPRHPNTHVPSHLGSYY
# How it was run: (§1)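 After expression in yeast as GST fusions, human transcription factors were bound to glutathione beads, DNA-barcoded and mixed with a tag-only sample. The pools were incubated with 200 nmole of a 16-mer random double-stranded DNA library in Tris/NaCl/DTT/glycerol buffer (30 min, room temperature), washed and crosslinked with 0.1% formaldehyde. Proximity ligation with BsaI/T4 ligase ran for 1 h at 37 °C, before PCR amplification and sequencing on an Illumina NextSeq500. Binding signal is a hexamer's read frequency for a factor divided by its frequency for the tag-only sample.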
# ELK1 = molecular target: T2, ELK1 (Homo sapiens, UniProt P19419 1-428)
# T2 sequence: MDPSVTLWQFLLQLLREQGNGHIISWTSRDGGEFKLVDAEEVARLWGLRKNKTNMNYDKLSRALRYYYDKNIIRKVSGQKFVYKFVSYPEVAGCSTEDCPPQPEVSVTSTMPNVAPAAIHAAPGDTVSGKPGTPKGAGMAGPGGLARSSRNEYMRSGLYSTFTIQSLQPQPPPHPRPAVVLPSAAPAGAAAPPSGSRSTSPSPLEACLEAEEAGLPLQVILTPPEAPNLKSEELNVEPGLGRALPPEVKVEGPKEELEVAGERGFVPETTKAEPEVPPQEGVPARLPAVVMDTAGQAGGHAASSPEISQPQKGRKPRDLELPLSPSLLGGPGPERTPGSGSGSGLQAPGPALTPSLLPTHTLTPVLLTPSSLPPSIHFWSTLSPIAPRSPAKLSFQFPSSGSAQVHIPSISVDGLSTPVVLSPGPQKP
# How it was run: as §1
# GABPA = molecular target: T3, GABPA (Homo sapiens, UniProt Q06546 1-454)
# T3 sequence: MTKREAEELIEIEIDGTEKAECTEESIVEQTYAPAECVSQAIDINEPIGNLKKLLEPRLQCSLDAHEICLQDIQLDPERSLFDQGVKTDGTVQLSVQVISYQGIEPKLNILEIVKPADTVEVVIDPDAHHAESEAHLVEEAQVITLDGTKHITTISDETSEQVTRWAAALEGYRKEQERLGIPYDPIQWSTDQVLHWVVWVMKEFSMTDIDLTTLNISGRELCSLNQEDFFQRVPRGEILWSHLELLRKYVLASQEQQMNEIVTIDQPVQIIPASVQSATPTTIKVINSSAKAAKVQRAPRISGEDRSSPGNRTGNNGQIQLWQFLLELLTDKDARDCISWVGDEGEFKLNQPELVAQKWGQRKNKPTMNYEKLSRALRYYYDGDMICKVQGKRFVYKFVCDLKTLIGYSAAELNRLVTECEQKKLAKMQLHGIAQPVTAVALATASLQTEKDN
# How it was run: as §1
# ERG = molecular target: T4, ERG (Homo sapiens, UniProt P11308 1-479)
# T4 sequence: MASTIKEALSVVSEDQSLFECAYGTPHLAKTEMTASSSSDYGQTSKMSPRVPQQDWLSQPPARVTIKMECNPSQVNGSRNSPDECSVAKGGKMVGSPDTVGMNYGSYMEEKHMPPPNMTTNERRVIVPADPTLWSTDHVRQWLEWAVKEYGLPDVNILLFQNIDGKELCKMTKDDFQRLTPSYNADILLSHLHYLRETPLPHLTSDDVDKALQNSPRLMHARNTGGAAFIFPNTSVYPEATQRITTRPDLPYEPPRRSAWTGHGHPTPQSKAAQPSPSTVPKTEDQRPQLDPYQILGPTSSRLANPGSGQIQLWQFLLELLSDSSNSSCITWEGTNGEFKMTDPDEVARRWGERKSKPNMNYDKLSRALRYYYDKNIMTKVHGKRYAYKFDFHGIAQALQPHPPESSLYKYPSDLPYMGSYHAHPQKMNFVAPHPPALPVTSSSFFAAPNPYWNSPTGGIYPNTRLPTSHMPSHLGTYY
# How it was run: as §1
# ELF1 = ELF1 (Homo sapiens, UniProt P32519 1-619)
# How it was run: as §1
# EHF = molecular target: T5, EHF (Homo sapiens, UniProt Q9NZC4 1-300)
# T5 sequence: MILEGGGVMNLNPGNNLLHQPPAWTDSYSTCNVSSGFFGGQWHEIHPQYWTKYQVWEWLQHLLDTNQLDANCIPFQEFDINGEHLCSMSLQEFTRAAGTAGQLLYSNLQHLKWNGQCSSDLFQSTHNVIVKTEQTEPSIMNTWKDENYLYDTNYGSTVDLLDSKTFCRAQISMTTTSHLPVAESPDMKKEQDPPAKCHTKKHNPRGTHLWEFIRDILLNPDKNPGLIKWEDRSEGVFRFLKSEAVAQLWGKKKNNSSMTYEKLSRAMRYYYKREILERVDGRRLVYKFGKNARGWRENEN
# How it was run: as §1
# SPI1 = SPI1 (Homo sapiens, UniProt P17947 1-270)
# How it was run: as §1
# SPIB = SPIB (Homo sapiens, UniProt Q01892 1-262)
# How it was run: as §1
# ELK3 = molecular target: T6, ELK3 (Homo sapiens, UniProt P41970 1-407)
# T6 sequence: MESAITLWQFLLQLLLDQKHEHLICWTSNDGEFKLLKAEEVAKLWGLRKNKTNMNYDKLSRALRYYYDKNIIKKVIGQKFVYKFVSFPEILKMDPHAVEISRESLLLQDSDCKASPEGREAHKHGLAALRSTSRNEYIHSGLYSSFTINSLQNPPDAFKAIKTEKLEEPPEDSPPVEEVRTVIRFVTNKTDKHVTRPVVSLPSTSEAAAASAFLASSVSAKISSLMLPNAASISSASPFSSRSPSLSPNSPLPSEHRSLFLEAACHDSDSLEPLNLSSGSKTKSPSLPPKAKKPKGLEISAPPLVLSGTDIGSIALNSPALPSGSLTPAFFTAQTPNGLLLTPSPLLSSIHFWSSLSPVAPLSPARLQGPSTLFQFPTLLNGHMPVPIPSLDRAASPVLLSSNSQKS
# How it was run: as §1
# SPIB, sequence (Q01892 whole entry): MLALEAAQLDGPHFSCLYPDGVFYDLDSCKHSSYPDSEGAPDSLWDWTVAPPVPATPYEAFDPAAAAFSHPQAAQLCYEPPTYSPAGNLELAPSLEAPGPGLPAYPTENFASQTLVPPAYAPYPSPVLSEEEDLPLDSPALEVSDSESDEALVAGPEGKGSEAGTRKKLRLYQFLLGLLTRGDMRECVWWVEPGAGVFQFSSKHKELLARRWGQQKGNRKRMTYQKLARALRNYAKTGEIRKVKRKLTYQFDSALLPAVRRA
# ELF1, sequence (P32519 whole entry): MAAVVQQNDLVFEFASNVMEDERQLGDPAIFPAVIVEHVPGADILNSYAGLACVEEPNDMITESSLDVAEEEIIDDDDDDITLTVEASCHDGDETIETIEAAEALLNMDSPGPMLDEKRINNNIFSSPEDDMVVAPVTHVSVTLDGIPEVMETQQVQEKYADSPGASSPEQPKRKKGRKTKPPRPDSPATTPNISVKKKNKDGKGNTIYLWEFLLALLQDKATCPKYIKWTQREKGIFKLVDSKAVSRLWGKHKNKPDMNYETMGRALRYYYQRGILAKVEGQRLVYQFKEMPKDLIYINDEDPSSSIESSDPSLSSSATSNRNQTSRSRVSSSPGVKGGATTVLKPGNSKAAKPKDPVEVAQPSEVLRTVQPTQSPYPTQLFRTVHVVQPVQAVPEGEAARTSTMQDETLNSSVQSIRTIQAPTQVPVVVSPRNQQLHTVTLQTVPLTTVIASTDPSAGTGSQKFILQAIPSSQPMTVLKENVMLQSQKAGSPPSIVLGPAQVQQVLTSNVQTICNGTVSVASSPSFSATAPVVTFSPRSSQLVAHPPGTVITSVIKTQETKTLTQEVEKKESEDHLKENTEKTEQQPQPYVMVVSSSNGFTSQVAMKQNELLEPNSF
sequence,measurement,setting,value
CTAATC,binding signal,FLI1,"1.32 fold enrichment (6-mer frequency, TF over GST control)"
same,binding signal,ELK1,"1.39 fold enrichment (6-mer frequency, TF over GST control)"
same,binding signal,GABPA,"1.34 fold enrichment (6-mer frequency, TF over GST control)"
same,binding signal,ERG,"1.32 fold enrichment (6-mer frequency, TF over GST control)"
same,binding signal,ELF1,"1.32 fold enrichment (6-mer frequency, TF over GST control)"
same,binding signal,EHF,"1.35 fold enrichment (6-mer frequency, TF over GST control)"
same,binding signal,SPI1,"1.26 fold enrichment (6-mer frequency, TF over GST control)"
same,binding signal,SPIB,"1.45 fold enrichment (6-mer frequency, TF over GST control)"
same,binding signal,ELK3,"1.44 fold enrichment (6-mer frequency, TF over GST control)"
